PKA-R1A activ: PKA-R1A complex activation | PKA-R1A dissociation, Cy5-IP20 fluorescence polarization; scaled: DMSO 0%, 113 µM cGMP 100% | AID 504707 | activation, % at 11.4 µM | P00514+P68181 | 340,000 tested, 0.083% active;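 active means percent activation above the mean of all tested compounds plus 3 SD, cut at about 19% in these data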;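 further: higher means more PKAc released from R1A so a rise in polarization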
ATG4B inhibitor: inhibitors of human ATG4B cysteine protease. Q9Y4P1. ATG4B cleavage of LC3-PLA2, NBD-HPC fluorescence, 1 h. inhibition, % at 8.33 µM. 340,000 tested, 0.51% active; in the data active means inhibition above about 40%
PKA-R2B activ: PKA-R2B complex activation; P22694+P31323; PKA-R2B holoenzyme dissociation, Cy5-IP20 fluorescence polarization; R2B truncated from residue 108, S112A mutant; 0% DMSO only, 100% 113 µM cGMP; activation, % at 11.4 µM; 340,000 tested, 0.079% active; AID 504700;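 active means activation above a cutoff set at the mean over all compounds plus 3 SD, cut at about 18% in these data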;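 further: higher means more holoenzyme dissociation and a rise in polarization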
VLA-4 inh: inhibition in a human VLA-4 binding assay; inhibition, % (about 7 µM as worked out from the volumes in the protocol); 330,000 tested, 0.2% active; VLA-4 expressing cells, ligand binding flow cytometry; P13612; in the data active means inhibition above about 50%
CendR NRP1 mod: NRP-1/CendR interaction modulation; O14786; inhibition, % at 25 µM; FAM-RPARPAR peptide binding to NRP-1, fluorescence polarization; AID 602438; 360,000 tested, 0.85% active;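 active means inhibition or corrected inhibition above about 18%, plus a signal ratio from 0.5 to 1.5, limit read from the data, passing the limit was not always enough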
R2B FP artifact: FP assay interference, PKA-R2B counter-screen. shares compounds with PKA-R2B activ. FP artifact counterscreen, fluorescence polarization. activation, % at 11.4 µM. 270 tested, 6% active; in the data active means activation above about 20%;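 further: Cy5 labelled IP20 peptide probe with compound but no PKA protein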
PKA-R2B act conf: confirmation of human PKA-R2B complex activators; activation, % at 11.4 µM; fluorescence polarization, activation; AID 504797; shares compounds with PKA-R2B activ; 270 tested, 9% active; in the data active means activation above about 19%
R1A FP artifact: FP assay interference, PKA-R1A counter-screen | shares compounds with PKA-R1A activ | Cy5-IP20 peptide alone, fluorescence polarization artifact counterscreen | activation, % at 11.4 µM | 280 tested, 7% active | AID 504799;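 active means mean activation over triplicate runs exceeds the adjusted cutoff derived for the parent primary screen, cut at about 19% in these data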;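 further: no PKA protein present so any polarization rise reflects compound interference; higher means stronger polarization artifact and likely false positive in parent screen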
PKA-R1A act conf: PKA-R1A complex activation, confirmation; shares compounds with PKA-R1A activ; Cy5-IP20 fluorescence polarization, PKA-R1A holoenzyme dissociation; activation, % at 11.4 µM; 280 tested, 9% active; AID 504800;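 active means mean activation over replicate wells exceeds the adjusted hit threshold taken from the earlier primary screen, cut at about 20% in these data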
Target sequence (P00514 whole entry, looked up): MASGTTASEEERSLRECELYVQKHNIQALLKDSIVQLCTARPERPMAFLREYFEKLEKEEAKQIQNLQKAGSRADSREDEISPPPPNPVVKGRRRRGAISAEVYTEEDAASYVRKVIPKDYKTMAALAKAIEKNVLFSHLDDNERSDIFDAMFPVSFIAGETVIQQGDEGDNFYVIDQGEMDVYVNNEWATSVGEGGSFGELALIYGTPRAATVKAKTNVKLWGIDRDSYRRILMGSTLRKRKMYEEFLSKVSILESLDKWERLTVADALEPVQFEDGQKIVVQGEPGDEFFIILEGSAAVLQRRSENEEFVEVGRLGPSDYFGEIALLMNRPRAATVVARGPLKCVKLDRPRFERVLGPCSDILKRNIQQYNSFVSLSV
A number is an active result; – = inactive; · = no result shown. The list is not random: actives were taken first. Their share in the collection is about 1.6%.

SMILES	PKA-R1A activ	ATG4B inhibitor	PKA-R2B activ	VLA-4 inh	CendR NRP1 mod	R2B FP artifact	PKA-R2B act conf	R1A FP artifact	PKA-R1A act conf
CCc1noc(C)c1C(=O)N(CC)CC(=O)Nc1cc(Cl)ccc1C	19	–	–	–	–	·	·	–	–
Cc1cccc(-n2cc(-c3ccccc3)c3c(N4CCOCC4)ncnc32)c1	–	–	–	–	–	·	·	·	·
COC(=O)CNC(=O)COc1ccccc1	20	–	–	–	–	·	·	–	–
CC1CN(C(=O)c2ccc(S(=O)(=O)Nc3ccccc3Cl)cc2)CC(C)O1 (stereo not drawn)	–	–	–	–	–	·	·	·	·
COc1ccc(Cl)cc1CC1(C)C(=O)Nc2ccc(S(=O)(=O)NC3CCCCC3)cc21 (stereo not drawn)	·	·	·	·	–	·	·	·	·
COc1ccccc1CNc1nc(NCc2ccc3occc3c2)c2sccc2n1	·	·	·	·	–	·	·	·	·
Cc1cc(C)c(S(=O)(=O)Cc2ccccc2)c(=O)[nH]1	21	–	–	–	–	·	·	–	–
CC1=C/C(=C(\c2cc(C)c(O)c(Br)c2)c2ccccc2S(=O)(=O)O)C=C(Br)C1=O	34	–	40	–	46	59	55	59	55
COc1ccccc1-c1csc(NC(=O)c2cc(-c3cccs3)nc3ccccc23)n1	23	–	–	–	–	·	·	–	–
CCCCC(=O)N(C)c1c(CC)nc2c(OCc3cc(Cl)cc(Cl)c3)cccn12	·	·	·	·	–	·	·	·	·
CCCC(=O)Nc1nnc(SCC(=O)N2C(C)CCCC2C)s1 (stereo not drawn)	–	–	–	–	–	·	·	·	·
CCOC(=O)C1(C)CCN1C(=O)c1ccccc1C(F)(F)F (stereo not drawn)	·	·	·	·	–	·	·	·	·
O=C(c1nn(Cc2ccccc2)c(=O)c2ccccc12)N1CCc2ccccc2C1	–	–	–	–	–	·	·	·	·
COc1ccc(/C=N/NC2=NS(=O)(=O)c3ccccc32)cc1	–	–	23	–	–	–	–	·	·
COC(=O)c1ccccc1NC(=O)C(=O)NCc1ccncc1	21	–	–	–	–	·	·	–	–
Cc1cc2nc(-c3ccc(F)cc3)c(CC3CCCCC3)n2c(C)c1Br	·	·	·	·	–	·	·	·	·
Cc1ccccc1-n1c(SCC(=O)N/N=C/C=C/c2ccccc2[N+](=O)[O-])nc2ccccc2c1=O	–	–	21	–	–	–	–	·	·
CCc1nc(-n2[nH]c(=O)c3ccccc3c2=O)c2c3c(sc2n1)CCCC3	–	–	–	–	–	·	·	·	·
CN(C)c1ccc(Cc2ccc(N(C)C)cc2)cc1	21	–	–	·	–	·	·	–	–
CCC(C)[C@H](NC(=O)[C@H](Cc1ccccc1)n1c(=O)[nH]c2ccccc2c1=O)C(=O)N1CCC[C@@H]1C(=O)O (stereo partly drawn)	–	–	–	–	–	·	·	·	·
O=C(Nc1cccc(-c2nnn(CC(=O)N3CCc4ccccc4C3)n2)c1)C1CCC1	–	–	–	–	–	·	·	·	·
Cc1ccccc1-n1nc2c(c1NC(=O)c1c(-c3ccccc3Cl)noc1C)CSC2	–	–	–	–	–	·	·	·	·
Cc1[nH]nc(SCC(=O)Nc2cccc(O)c2)c1[N+](=O)[O-]	–	–	19	–	–	–	–	·	·
Nc1ncnc2c1nc(Sc1ccc(Cl)cc1)n2[C@@H]1O[C@@H]2COP(=O)(O)O[C@H]2[C@H]1O	107	–	106	–	–	–	101	–	106
O=C(O)c1ccccc1SCC(=O)N1CCOCC1	–	–	–	–	–	·	·	·	·
SMILES	PKA-R1A activ	ATG4B inhibitor	PKA-R2B activ	VLA-4 inh	CendR NRP1 mod	R2B FP artifact	PKA-R2B act conf	R1A FP artifact	PKA-R1A act conf
CSCCC(c1nc2ccccc2[nH]1)n1c(-c2cc(C(F)(F)F)cc(C(F)(F)F)c2)nc2ccccc21 (stereo not drawn)	·	·	·	·	–	·	·	·	·
CCN(c1ccc(C(=O)CSc2nnc(C3CC3)n2C2CC2)cc1)S(C)(=O)=O	–	–	–	–	–	·	·	·	·
CCOC(=O)c1c(NC(=O)c2c(C(=O)O)cccc2[N+](=O)[O-])sc2c1CCCC2	19	–	–	–	–	·	·	–	–
O=C(NC1CC1)c1ccc2nc([C@@H]3O[C@H](CO)[C@H](O)[C@H](O)[C@H]3O)[nH]c2c1	·	·	·	·	–	·	·	·	·
CCCC(=O)Nc1ncnc2c1ncn2[C@@H]1O[C@@H]2COP(=O)(O)O[C@H]2[C@H]1OC(=O)CCC	41	–	33	–	–	–	34	–	37
CCCc1cc(=O)n2[nH]c(NCc3c(F)cccc3Cl)nc2n1	33	–	32	–	–	27	20	27	28
Cc1cc(=O)n2[nH]c(NCc3ccccc3F)nc2n1	30	–	36	–	–	34	31	34	35
CCCCC(=O)Nc1ccc(NC(=O)C2CC2)cn1	20	–	–	–	–	·	·	–	–
CCOc1ccc(-c2nnc3n2N=C(c2ccc(OC)cc2)CS3)cc1	20	–	–	–	–	·	·	–	–
Cc1ccc(S(=O)(=O)NC(C)(C)C)cc1C(=O)OCC(=O)N1CCCC1=O	–	–	20	–	–	–	–	·	·
O=C(NCc1nc2ccccc2[nH]1)C1=C[C@H](c2ccc(Br)cc2)C[C@H](OCc2ccc(CO)cc2)O1	35	–	26	–	–	27	22	27	27
O=c1cc(CN2CCN(c3ccc(Cl)c(Cl)c3)CC2)c2c(ccc3ccccc32)o1	·	·	·	·	–	·	·	·	·
COc1ccc(N2CCN(C(=O)c3cccc(NC4=NC5CS(=O)(=O)CC5S4)c3)CC2)cc1 (stereo not drawn)	–	–	–	–	–	·	·	·	·
CN(Cc1ccccc1)C(=O)COC(=O)c1cc2ccccc2oc1=O	–	–	–	–	–	·	·	·	·
COc1cccc(C2C(C(N)=O)=C(C)Nc3nc(-c4ccccc4Cl)nn32)c1 (stereo not drawn)	19	–	–	–	–	·	·	–	–
COc1ccc(NC(=S)NNc2ccc(S(=O)(=O)Nc3ccccc3C(=O)O)cc2[N+](=O)[O-])cc1	64	–	83	–	–	50	46	50	52
Cc1nc2ccc(S(=O)(=O)NCC(=O)Nc3ccc(F)cc3)cc2s1	–	–	–	–	–	·	·	·	·
COc1ccc(OC)c(-c2cc(-c3cccnc3)nc(N)c2C#N)c1	–	–	19	–	–	–	–	·	·

Bioassay records as filed in PubChem BioAssay.
